GPT2 inh – inhibitors of human GPT2 alanine aminotransferase | Q8TD30 | Recombinant GPT2, coupled pyruvate oxidase/HRP Amplex Red fluorescence | Potency, µM (titrated, usually from 57.7 µM), for inactives: at the highest dose activity change, negative = inhibition, actives largely listed as inhibitors | 100,000 compounds, 0.25% hits | AID 1671188; further: on the % scale 0 is the no-effect control and ±100 the full control effect; nearly all actives have a fitted effect of over 60% in size
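Inhibition is scored from Amplex Red fluorescence generated when pyruvate oxidase and HRP act on pyruvate released by GPT2. Reactions contain 10ng/uL enzyme, 250uM a-KG and 2mM L-alanine and run 30 min at room temperature.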
NPR1 antag – human Npr1 receptor antagonism; P16066; HEK293 hNpr1 GloSensor cGMP, ANP-stimulated luminescence; Potency, µM (highest dose often 46.3 µM), inactives show top-dose activity change, negative = inhibition, hits mostly inhibitors; 76,000 compounds, 1.6% hits; AID 1347048; calls by dose curve; further: on the % scale 0 is the no-effect control and ±100 the full control effect; nearly all actives have a fitted effect of over 60% in size
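Compound pre-incubated 30 min at room temperature on GloSensor-loaded HEK293 cells stably carrying hNpr1 and the pGS-40F cGMP biosensor. Stimulation uses hNppA at 0.1 nM final; luminescence is taken at baseline and 20 min post-agonist.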
HEK cytotox – cytotoxic compounds in HEK 293 cells | HEK 293 viability, ATP luminescence (CellTiter-Glo), 48-72 h | Potency, µM (highest dose often 115 µM), inactives show top-dose activity change, negative = cytotoxicity, hits mostly inhibitors | 94,000 compounds, 6.6% hits | AID 1345083; further: on the % scale 0 is the no-effect control and ±100 the full control effect; nearly all actives have a fitted effect of over 60% in size
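Cells seeded first (HEK 293, 250 cells/well), then compound added by pintool. Incubation ran 48 or 72 hr at 37 degree Celsius. CellTiter-Glo was added and luminescence imaged after 10 min at room temperature.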
NIH3T3 tox – cytotoxic compounds in NIH 3T3 cells | AID 1345082 | Potency, µM (titrated, usually from 96.7 µM), for the others: at the highest dose activity change, negative = cytotoxicity, most hits filed as inhibitors | 94,000 compounds, 4.3% hits | NIH 3T3 viability, CellTiter-Glo ATP luminescence, 48-72 h; further: on the % scale 0 is the no-effect control and ±100 the full control effect; nearly all actives have a fitted effect of over 55% in size
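Viability of NIH 3T3 cells after 48 or 72 hr compound treatment at 37 °C was assessed by CellTiter-Glo, with luminescence imaged following a 10 min room-temperature step.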
FLuc inh – inhibitors of firefly (Photinus pyralis) luciferase | purified P. pyralis luciferase, luminescence, biochemical | Potency, µM (series often up to 115 µM), most hits filed as inhibitors | 76,000 compounds, 2.5% hits; further: on the % scale 0 is the no-effect control and ±100 the full control effect; nearly all actives have a fitted effect of over 65% in size
Target sequence (P08659 whole entry, looked up): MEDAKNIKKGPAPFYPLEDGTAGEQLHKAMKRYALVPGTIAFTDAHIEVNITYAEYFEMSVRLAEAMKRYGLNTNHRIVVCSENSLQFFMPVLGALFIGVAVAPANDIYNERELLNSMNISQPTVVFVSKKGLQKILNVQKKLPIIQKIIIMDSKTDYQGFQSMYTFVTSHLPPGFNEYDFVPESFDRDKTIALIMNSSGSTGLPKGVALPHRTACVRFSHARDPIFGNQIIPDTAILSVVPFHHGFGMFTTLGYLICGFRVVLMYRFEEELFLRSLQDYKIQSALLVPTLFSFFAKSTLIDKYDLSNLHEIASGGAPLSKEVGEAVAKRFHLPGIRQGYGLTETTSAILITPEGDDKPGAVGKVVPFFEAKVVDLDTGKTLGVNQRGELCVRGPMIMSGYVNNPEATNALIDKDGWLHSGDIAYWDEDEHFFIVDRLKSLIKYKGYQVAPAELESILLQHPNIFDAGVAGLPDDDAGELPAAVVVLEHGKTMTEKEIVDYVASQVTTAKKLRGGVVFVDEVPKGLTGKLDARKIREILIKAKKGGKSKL
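FLuc 10nM, D-luciferin 10uM, ATP 10uM, Mg acetate 10mM, Tris acetate pH 7.5, Tween/BSA; cpd qHTS; enzyme added last; CCD luminescence.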
Npr1 antag conf – confirmation of human Npr1 natriuretic peptide receptor antagonists. shares compounds with NPR1 antag. HEK293 hNpr1 cGMP GloSensor luminescence, ANP-stimulated. Potency, µM (top dose mostly 57.6 µM), inactives show at the highest dose activity change, negative = inhibition, usual class: inhibitors. 1,400 compounds, 76% hits; calls by dose curve; further: nearly all actives have a fitted effect of over 70% in size
NPR2 antag – hNpr2 antagonism, selectivity versus Npr1; 1,400 compounds, 67% hits; Potency, µM (highest dose often 57.6 µM), for the others: at the top dose activity change, negative = inhibition, actives largely listed as inhibitors; HEK293 hNpr2 GloSensor cGMP luminescence, CNP-stimulated; shares compounds with NPR1 antag; calls by dose curve; further: nearly all actives have a fitted effect of over 70% in size
FLuc counter – inhibits firefly luciferase, false Npr1 antagonist flag; shares compounds with NPR1 antag; purified FLuc enzyme, luminescence, Km substrate; Potency, µM (top dose mostly 57.6 µM), for inactives: at the highest dose activity change, negative = inhibition, usual class: inhibitors; 1,400 compounds, 0.7% hits; further: 0% is about no effect
GloSensor ctrl – counter-screen for Npr1 antagonists: GloSensor control cell line. shares compounds with NPR1 antag. HEK293 GloSensor cGMP, SNP-stimulated, luminescence. Potency, µM (top dose mostly 57.6 µM), inactives show top-dose activity change, negative = inhibition, actives largely listed as inhibitors. 1,400 compounds, 69% hits; calls by dose curve; further: on the % scale 0 is the no-effect control and ±100 the full control effect; nearly all actives have a fitted effect of over 70% in size
Starred values were filed as active, the others as inactive; ! = not active in a repeat; [ ] = dose if it differs, or a comment. A selection: hits, their analogues and other compounds. The true share with any hit is near 10%. Unless noted, the call rests on the fitted dose curve; in most records, active means well fitted curve in the direction sought with a large enough effect; inconclusive means small, poorly fitted or top-dose-only effect, or another doubt; inactive means no such curve, though single readings can be large; an effect the other way counts as inactive or inconclusive. Potency means the concentration at half of the fitted maximal effect.

`Cc1ccc(-c2cn3cc(C(=O)NCCc4ccccc4)nc3s2)cc1` gave GPT2 inh inactive, HEK cytotox -7% and NIH3T3 tox -22%.
For Fc1ccc(C2Cn3cnc(-c4nc(-c5cccs5)no4)c3CO2)cc1 (centres undefined) the results were GPT2 inh -6%, NPR1 antag -11%, HEK cytotox -25%, NIH3T3 tox -13% and FLuc inh inactive.
For O=c1[nH]c(C2CCN(Cc3cccc(-c4cccs4)c3)CC2)nc2ccc(F)cc12 the results were GPT2 inh 0%, NPR1 antag inconclusive, HEK cytotox 22µM*!, NIH3T3 tox 28µM*, FLuc inh inactive, Npr1 antag conf -27%, NPR2 antag inconclusive, FLuc counter 1% and GloSensor ctrl inconclusive.
Screening COc1ccc2ccc(OCc3nc(C(=O)N4CCCC(C(N)=O)C4)co3)cc2c1 (centres undefined) returned GPT2 inh -6%, NPR1 antag 11µM*, HEK cytotox inconclusive, NIH3T3 tox inconclusive, FLuc inh inactive, Npr1 antag conf 14µM*, NPR2 antag 19µM*, FLuc counter -19% and GloSensor ctrl 11µM*.
Screening O=C(CCC1CCCN(S(=O)(=O)c2ccccc2)C1)N1CCN(c2ccccn2)CC1 (centres undefined) returned GPT2 inh inactive, NPR1 antag inconclusive, HEK cytotox 45µM*, NIH3T3 tox inconclusive, FLuc inh inactive, Npr1 antag conf inconclusive, NPR2 antag inconclusive, FLuc counter 3% and GloSensor ctrl inconclusive.
Cc1nc(N2CCCC2)nc(N2CCC3(CC2)OCCCC3O)c1C (centres undefined) was read as GPT2 inh -23%, NPR1 antag 0%, HEK cytotox -13%, NIH3T3 tox -18% and FLuc inh inactive.
For COc1ccc(CNC(=O)C[C@@H]2CCNC[C@@H]2Cc2cc(-c3ccccc3)on2)cc1OC the results were GPT2 inh -4%, NPR1 antag -2%, HEK cytotox -9%, NIH3T3 tox -22% and FLuc inh inactive.
For CSc1ccc(-c2cccc(CN3CCC(NC(=O)c4ccccc4)CC3)c2)cc1 the results were HEK cytotox -10% and NIH3T3 tox -2%.
Screening COCCn1c2c(c(=O)n1-c1ccccc1)CCN(C(=O)COc1ccccc1)C2 returned GPT2 inh inactive, NPR1 antag -4%[70.6 µM], HEK cytotox -17%[172 µM], NIH3T3 tox inconclusive and FLuc inh inactive.
